# In the supplement of paper PMC7366291:
# Counter-ions that a name gives are not always drawn. ± gives the standard deviation or the standard deviation of the averaged measurements.
# What was measured:
# Conditions in all cases: 25 µM; exposure: 24-48 hpf
# [1] = tested on: Danio rerio Tg(wt1b:EGFP) embryo, pronephros; assay: glomerular separation, fold change vs DMSO control; higher = glomeruli further apart (abnormal)
# Procedure, shortened: (§1)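 Dechorionated Tg(wt1b:EGFP) zebrafish embryos were incubated at 28.5°C from 24 to 48 hpf with 25 μM compound in HEPES-buffered E3 containing 0.5% DMSO and 0.003% PTU. Distances and angles between 16 manually set points on maximum projections of dorsal pronephros images were measured in Fiji, with values over 2 SD from the feature mean excluded. Each feature is a fold change relative to the mean of same-day DMSO-treated embryos.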
# [2] = tested on: Danio rerio Tg(wt1b:EGFP) embryo, pronephros; assay: glomerular width (mean of left and right), fold change vs DMSO control; higher = wider glomerulus
# Procedure, shortened: as §1
# [3] = tested on: Danio rerio Tg(wt1b:EGFP) embryo, pronephros; assay: fraction of imaged embryos annotated as normal kidney; higher = less nephrotoxic; extreme values may be limits of the assay
# Procedure, shortened: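 Embryos of the Tg(wt1b:EGFP) zebrafish line were dechorionated and held in 12-well plates with 25 μM compound in 0.5% DMSO and 5 mM HEPES-buffered E3 containing 0.003% PTU, from 24 to 48 hpf at 28.5°C. Larvae were then anaesthetised with tricaine, set dorsal side up in agarose-filled 96-well plates, and their pronephroi imaged by widefield fluorescence at 470 nm over 10 z-slices. Each value is the fraction of embryos per treatment placed in the normal-kidney category after manual annotation of maximum projections.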
# [4] = tested on: Danio rerio Tg(wt1b:EGFP) embryo, pronephros; assay: pronephric angle neck segment to proximal convoluted tubule (mean of left and right), fold change vs DMSO control; higher = larger pronephric angle
# Procedure, shortened: as §1
Compound,glomerular separation [1],glomerular width [2],fraction of imaged embryos annotated as normal kidney [3],pronephric angle neck segment [4]
CC(C)C[C@H](NC(=O)[C@@H](O)[C@H](N)Cc1ccccc1)C(=O)O [Ubenimex],1.12 ± 0.52,1.01 ± 0.048,0.833,1.01 ± 0.028
CC(C)NCC(O)COc1cccc2[nH]ccc12 (stereo not given) [Pindolol],0.674 ± 0.2,0.901 ± 0.021,0.909,0.984 ± 0.025
C#C[C@]1(O)CC[C@H]2[C@@H]3CCC4=C(CCC(=O)C4)[C@H]3CC[C@@]21C [Norethynodrel],1.17 ± 0.41,0.9892 ± 0.0088,0.667,0.984 ± 0.06
N[C@H]1CONC1=O [(S)-(-)-Cycloserine],0.898 ± 0.5,0.892 ± 0.011,0.5,1.025 ± 0.0084
CC[N+](CC)(CC)CCOc1cccc(OCC[N+](CC)(CC)CC)c1OCC[N+](CC)(CC)CC [Gallamine triethiodide],1.13 ± 0.48,1.03 ± 0.04,0.833,0.998 ± 0.034
CC(=O)S[C@@H]1CC2=CC(=O)CC[C@]2(C)[C@H]2CC[C@@]3(C)[C@@H](CC[C@@]34CCC(=O)O4)[C@H]12 [Spironolactone],0.838 ± 0.13,0.912 ± 0.011,1,0.986 ± 0.036
Nc1nc(N)nc(-c2cc(Cl)ccc2Cl)n1 [Irsogladine maleate],1.11 ± 0.39,0.976 ± 0.016,0.909,1.07 ± 0.029
CCOc1nc2cccc(C(=O)O)c2n1Cc1ccc(-c2ccccc2-c2nnn[nH]2)cc1 [Candesartan],0.996 ± 0.37,1.03 ± 0.023,0.917,1.01 ± 0.019
COc1ccc(-c2ccc(=N)n(CCCC(=O)O)n2)cc1 [Gabazine bromide],0.985 ± 0.27,0.983 ± 0.024,0.667,1.02 ± 0.026
CNCCCC1c2ccccc2C=Cc2ccccc21 [Protriptyline hydrochloride],0.765 ± 0.31,1.07 ± 0.027,0.75,0.973 ± 0.027
